# Source: PubChem BioAssay
# A selection: hits, their analogues and other compounds. The true share with any hit is near 5.9%.
# HSF1 inhib = HSF1 inhibition; NIH3T3-HGL HSE-luciferase, MG132-induced, luminescence 8 h; active compounds read low; activity change, negative = inhibition, % at 7.5 µM (by protocol); 300,000 compounds, 0.77% hits; AID 2098;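 active = more than half of replicate wells show activity change below -50%, luminescence cut by over half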;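 also: luciferase reports HSF-1 transcriptional activity via heat shock element; 0% = median of DMSO wells and -100% = zero luminescence signal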
# DAX1 inh = inhibits human nuclear receptor DAX1; HEK293 Gal4-DAX1 luciferase reporter, luminescence; inhibition, % at 6.75 µM; 340,000 compounds, 0.99% hits; P51843;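 active = inhibition above the mean over all tested compounds plus 3 SD, cut at about 4.2% in these data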;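 also: 0% = DAX1-transfected cells with DMSO and 100% = empty-vector control cells with DMSO; inhibition shows as a rise in luminescence from relieved DAX1 repression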
# FXN GAA850 act = frataxin GAA850 promoter activation; HEK293 lucGAA850 FXN promoter luciferase reporter, 24 h; percent of 10 µM SAHA response; activation, % at 6 µM; 360,000 compounds, 0.56% hits;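 active = activation above the average of all compounds screened plus 3 SD, cutoff fixed separately per campaign, cut at about 7.5% in these data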;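 also: 0% = DMSO wells and 100% = 10 µM SAHA wells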
# AHR activator = activates the human aryl hydrocarbon receptor; P35869; AHR-responsive luciferase reporter cells, luminescence; activation, % at 5 µM; 320,000 compounds, 2.5% hits; AID 2796; in the data active = activation above about 47%;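 also: 0% = vehicle wells and 100% = reference agonist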
# Target sequence (P35869 whole entry, looked up): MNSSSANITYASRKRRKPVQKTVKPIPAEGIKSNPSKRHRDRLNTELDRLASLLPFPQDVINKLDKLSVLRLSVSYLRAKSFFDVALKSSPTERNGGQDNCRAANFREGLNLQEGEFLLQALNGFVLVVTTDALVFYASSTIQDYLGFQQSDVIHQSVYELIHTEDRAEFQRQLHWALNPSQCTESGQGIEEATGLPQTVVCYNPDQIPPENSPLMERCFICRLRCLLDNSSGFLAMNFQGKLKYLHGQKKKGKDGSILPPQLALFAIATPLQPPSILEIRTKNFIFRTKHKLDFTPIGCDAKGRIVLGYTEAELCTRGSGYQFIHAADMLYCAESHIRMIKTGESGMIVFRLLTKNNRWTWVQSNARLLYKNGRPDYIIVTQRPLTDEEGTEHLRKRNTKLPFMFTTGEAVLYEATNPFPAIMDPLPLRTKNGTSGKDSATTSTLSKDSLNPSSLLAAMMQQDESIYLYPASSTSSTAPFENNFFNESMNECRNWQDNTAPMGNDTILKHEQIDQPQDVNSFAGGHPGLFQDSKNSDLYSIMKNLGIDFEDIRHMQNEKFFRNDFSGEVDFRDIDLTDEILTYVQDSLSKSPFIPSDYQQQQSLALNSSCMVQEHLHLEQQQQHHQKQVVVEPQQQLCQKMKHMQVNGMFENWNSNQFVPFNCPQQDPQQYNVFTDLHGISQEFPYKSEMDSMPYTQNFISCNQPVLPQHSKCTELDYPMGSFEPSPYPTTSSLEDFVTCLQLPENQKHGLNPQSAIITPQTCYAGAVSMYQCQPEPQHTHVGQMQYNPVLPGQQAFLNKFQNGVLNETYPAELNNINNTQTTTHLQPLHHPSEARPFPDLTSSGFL
# HSF-1 act = increases HSF-1 driven luciferase reporter signal; NIH3T3-HGL HSF-1 luciferase reporter, MG132, 8 h; 100% = twice DMSO control signal; 300,000 compounds, 1.7% hits; activation, % at 9 µM; AID 504408;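 active = mean replicate activation of at least 50% with a set share of replicates each reaching 50%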;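 also: 0% = median of the neutral control wells and 100% = twice that signal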
# HSP90 inh = inhibitors of HSP90 luciferase refolding in rabbit reticulocyte lysate. AID 1789. luciferase refolding luminescence, 3 h. 290,000 compounds, 0.91% hits. inhibition, % at 5.6 µM;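 active = inhibition above the screen-wide mean plus 3 SD, computed separately per campaign, cut at about 16% in these data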;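 also: 0% = DMSO wells and 100% = 60 µM geldanamycin wells; inhibitors lower the luminescence because luciferase stays unfolded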
# HSP90 confirm = confirmation of HSP90 inhibitors. shares compounds with HSP90 inh. inhibition, % at 5.9 µM. 2,300 compounds, 64% hits. rabbit reticulocyte lysate, luciferase refolding luminescence, 3 h; in the data active = inhibition above about 18%;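 also: 0% = vehicle wells and 100% = reference inhibitor wells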
# FLuc counter = counter-screen for HSP90 inhibitors: inhibitors of firefly luciferase. shares compounds with HSP90 inh. purified native firefly luciferase, luminescence. inhibition, % at 5.9 µM. 2,300 compounds, 48% hits. AID 1847;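 active = inhibition above the mean inhibition of all tested sample wells plus 3 SD, cut at about 10% in these data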;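 also: 0% = DMSO with luciferase and 100% = wells lacking luciferase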
# * = called active by the depositor; u = inconclusive; x = no result given.
SMILES,HSF1 inhib,DAX1 inh,FXN GAA850 act,AHR activator,HSF-1 act,HSP90 inh,HSP90 confirm,FLuc counter
COc1ccc(NC(=S)Nc2ccc3nsnc3c2)cc1,40,-2,4,34,u,43*,4,-21
Cc1cccc(C)c1NC(=O)c1ccc(-c2cc(F)ccc2F)o1,x,x,1,x,x,x,x,x
CC1=CC(C)(C)Nc2ccc(OC(=O)c3ccco3)cc21,-23,-2,5,-7,-30,17*,32*,-9
O=S(=O)(O)c1cccc(N=Nc2c(O)ccc3ccccc23)c1,1,1,1,4,-20,33*,34*,0
CC(C)CC1C(C#N)=C(N)Oc2n[nH]c(-c3cccs3)c21 (stereo not given),6,1,-4,-2,-3,18*,-7,1
Cc1ccc(NC(=O)COC(=O)c2nn(-c3ccc(Cl)cc3)cc2O)cc1,x,2,0,3,x,x,x,x
CC(C)(C)c1ccc(C(=O)Nc2ccc(CC(=O)O)cc2)o1,-59*,-4,-18,-14,-64,22*,23*,-30
Cc1ccc(C2NC(=O)NC3=C2CCc2ccccc23)cc1 (stereo not given),x,0,-7,29,x,23*,52*,67*
O=C(Nc1nc2ccccc2[nH]1)c1cccc(F)c1,11,0,1,47,42,26*,30*,12*
CCCc1cc(=O)c2c(O)cccc2o1,1,-1,2,-1,-4,2,x,x
O=C(Cc1ccc(S(=O)(=O)N2CCCCC2)s1)Nc1cccc2ccccc12,15,-1,-1,12,41,-1,x,x
CCC(=O)Nc1cc(C(=O)OCC(=O)c2ccccc2)ccc1C,-3,2,5,10,13,20*,45*,-34
COc1ccc(CC(=O)Oc2cc(C)ccc2C)cc1,-6,-1,0,2,1,17*,-5,-7
CCOC(=O)N1CCN(C(=O)CSCC(=O)Nc2nc(-c3ccc(C)cc3)cs2)CC1,-19,2,1,5,-33,-4,x,x
Cc1ccsc1C(=O)NNC(=O)c1cccc(S(=O)(=O)N2CCCC2)c1,x,0,1,1,x,x,x,x
Nc1c([N+](=O)[O-])cc(-c2cnc[nH]2)cc1[N+](=O)[O-],1,2,2,2,4,-1,x,x
COc1cc(C2N(c3ccccc3)CCN2c2ccccc2)ccc1OC(C)=O,-11,0,1,9,-28,-1,x,x
Cc1ccccc1Nc1nc(-c2sc(NC(=O)c3ccccc3)nc2C)cs1,13,x,x,62*,21,59*,30*,-14
COC(=O)c1ccc(Oc2nc3c(c(=O)n(C)c(=O)n3C)n2CCC(C)C)cc1,-3,0,0,0,-1,5,x,x
N#CCSc1nc2cc(C(=O)N3CCC(C(N)=O)CC3)ccc2c2nc3ccccc3n12,-8,1,1,-6,5,0,x,x
O=C(O)c1cccc(COc2ccc3c(c2)CCC3)c1,-79*,-9,3,-11,-82,83*,95*,93*
CC1(C)C(=O)OC(/C=C\c2ccccc2)C(C)(C)C1=O (stereo not given),-3,-1,0,3,-4,-2,x,x
Cc1c([N+](=O)[O-])c(C(=O)NC2CCCC2)nn1C,-6,0,1,x,-8,5,x,x
O=C(Nc1ccc2ccccc2n1)Nc1ccccc1F,11,0,4,13,3,4,x,x
O=C(Nc1cccc(O)c1)c1cc(-c2ccc3c(c2)OCO3)on1,-35,-5,-7,-2,-41,68*,92*,85*
SMILES,HSF1 inhib,DAX1 inh,FXN GAA850 act,AHR activator,HSF-1 act,HSP90 inh,HSP90 confirm,FLuc counter
O=C(/C=C\Nc1ccccn1)c1ccc(Cl)cc1,x,-4,-6,-2,x,39*,80*,73*
O=C(CNS(=O)(=O)c1ccccc1)OCC(=O)c1ccccc1Cl,3,1,1,1,-4,22*,-6,-13
CC(NC(=O)COc1cccnc1[N+](=O)[O-])c1ccc(F)cc1 (stereo not given),-11,-1,1,1,-23,30*,3,-6
COc1ccc(OC)c(/C(C)=N/Nc2ccc(C(=O)O)cc2)c1,3,-2,0,-4,6,36*,25*,33*
COc1ccc(Cl)cc1NC(=O)CN(C)C(=O)CCc1nc2ccccc2c(=O)[nH]1,x,0,2,6,x,x,x,x
Cc1ccc(C2/C(=C(/O)c3cnn(-c4ccccc4)c3C)C(=O)C(=O)N2CCN2CCOCC2)o1 (stereo not given),-8,1,4,6,-7,21*,16,5
Cc1nnc(N2C(=O)C(=O)/C(=C(\O)c3ccc4c(c3)CC(C)O4)C2c2ccccc2)s1 (stereo not given),-30,1,-1,3,-42,26*,17*,26*
Cc1c(/C(O)=C2/C(=O)C(=O)N(CCN3CCOCC3)C2c2cccs2)cnn1-c1ccccc1 (stereo not given),-1,3,-5,-3,-6,45*,47*,40*
Cc1nc2c(C#N)cnn2c2c1CCN2CC1CCCO1 (stereo not given),-3,1,3,1,-8,0,x,x
COc1ccc(CN2CCN(C(=O)c3ccccc3C(=O)c3ccccc3)CC2)cc1OC,x,0,0,x,x,x,x,x
Cc1cccc(C)c1NC(=O)CN1CCN(C(=O)c2ccc(OCc3cn4ccccc4n3)cc2)CC1,x,0,0,4,x,x,x,x
CN(C)C(/C=C/Nc1cccc(Br)c1)=C(C#N)C#N,-2,x,2,3,3,7,x,x
COc1ccc(NC2=C(c3ccc(OC)cc3)C(=O)c3ccccc32)cc1,-7,-2,0,23,-3,6,x,x
CCOC(=O)c1cn2nc(N3CCCCC3)ccc2n1,-28,-4,-2,-6,-38,39*,72*,59*
C/C(=N\Nc1cc(C)nc(-c2ccccc2O)n1)c1ccccc1O,-29,1,0,24,-33,-1,x,x
Cc1ccc(-c2nc3cc(NC(=O)C(C)C)ccc3o2)cc1C,-35,3,-5,-15,-43,34*,53*,54*
C/C(=N\NC(=O)c1ccoc1C)c1ccccc1,13,x,1,-3,36,20*,-2,-22
